Bioassay records deposited in PubChem BioAssay by National Center for Advancing Translational Sciences (NCATS).
Most compounds without a hit are left out; they make up all but 2.4% or so of the library.
Pol kappa inh – qHTS for Inhibitors of Polymerase Kappa | DNA polymerase kappa (Homo sapiens), Q9UBT6 | purified Pol kappa, fluorescent DNA synthesis assay, 10 min | Potency, µM (highest dose often 107 µM), without a hit: at the top dose activity, negative = inhibition, actives largely listed as inhibitors | 0.53% of 400,000 active; further: on the % scale 0 is the no-effect control and ±100 the full control effect
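50 nM final substrate added after 15 min RT preincubation of 10 nM Pol kappa with compound; fluorescence read at 0 and 10 min.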
Pol iota inh – qHTS for Inhibitors of Polymerase Iota; Pol iota fluorescent replication assay, 10 min; 1% of 390,000 active; DNA polymerase iota (Homo sapiens), Q9UNA4; Potency, µM (highest dose often 115 µM), inactives show at the top dose activity, negative = inhibition, usual class: inhibitors
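Pol iota at 10 nM preincubated 15 min with compounds at room temperature; reaction started with fluorescent substrate, 50 nM final. Fluorescence read kinetically at 0 and 10 min; buffer-only wells as negative control.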
TDP1 block – qHTS Assay for Inhibitors of Tyrosyl-DNA Phosphodiesterase (TDP1) | Tyrosyl-DNA phosphodiesterase 1 (Homo sapiens), Q9NUW8 | recombinant TDP1, AlphaScreen DNA substrate cleavage | Potency, µM (top dose mostly 130 µM), inactives show at the top dose activity change, negative = inhibition, hits mostly inhibitors | 0.28% of 350,000 active | AID 485290, 2010; further: on the % scale 0 is the no-effect control and ±100 the full control effect; nearly all actives have a fitted effect of over 40% in size
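Compounds were preincubated with Tdp1 (1 nM final) for 15 min at room temperature before substrate (15 nM final) started a 5 min reaction; beads (10 ug/ml final) were then added for 10 min before AlphaScreen detection.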
Pol beta inh – qHTS Assay for Inhibitors of DNA Polymerase Beta; Pol beta primer extension/strand displacement, fluorescence kinetic; P06746; Potency, µM (highest dose often 114 µM), for inactives: at the highest dose activity change, negative = inhibition, actives largely listed as inhibitors; 1.3% of 340,000 active; further: on the % scale 0 is the no-effect control and ±100 the full control effect
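Preincubation: enzyme (10 nM) with compound, 15 min, RT. Reaction: substrate added to 50 nM final. Reads: 0 and 10 min. Analysis: normalized, Hill fit.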
POLH inh – qHTS for Inhibitors of Polymerase Eta; 1.2% of 390,000 active; recombinant Pol eta, fluorescent DNA replication assay; AID 588591, 2011; Potency, µM (titrated, usually from 114 µM), inactives show top-dose activity change, negative = inhibition, most hits filed as inhibitors; further: on the % scale 0 is the no-effect control and ±100 the full control effect
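Pol eta (10 nM) was preincubated with compounds for 15 min at room temperature, after which fluorescent replication substrate (50 nM final) was added to start the reaction. Fluorescence was read kinetically at 0 and 10 min.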
FEN1 inhibitor – qHTS Assay for the Inhibitors of Human Flap endonuclease 1 (FEN1) | Recombinant FEN1 flap cleavage, fluorescence, 15 min | Potency, µM (doses to about 114 µM), without a hit: top-dose activity change, negative = inhibition, most hits filed as inhibitors | AID 588795, 2011 | 0.35% of 390,000 active; further: on the % scale 0 is the no-effect control and ±100 the full control effect; nearly all actives have a fitted effect of over 65% in size
Target sequence (P39748 whole entry, looked up): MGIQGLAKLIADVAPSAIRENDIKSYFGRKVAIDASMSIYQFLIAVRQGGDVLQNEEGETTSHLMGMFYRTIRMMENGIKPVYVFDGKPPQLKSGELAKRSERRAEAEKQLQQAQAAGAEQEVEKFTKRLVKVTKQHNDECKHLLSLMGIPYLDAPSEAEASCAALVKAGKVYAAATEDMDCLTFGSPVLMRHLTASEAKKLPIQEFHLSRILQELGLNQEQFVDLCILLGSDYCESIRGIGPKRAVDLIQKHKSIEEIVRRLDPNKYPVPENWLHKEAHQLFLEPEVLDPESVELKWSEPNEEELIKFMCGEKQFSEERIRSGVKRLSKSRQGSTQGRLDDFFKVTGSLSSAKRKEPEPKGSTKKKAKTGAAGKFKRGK
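Potency values derive from four-parameter Hill fits of normalized qHTS data. The reaction used 10 nM FEN1 preincubated 15 min at room temperature with compound, then 50 nM DNA substrate, read at 0 and 15 min.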
Starred values were filed as active, the others as inactive; u = inconclusive; x = no result shown; [ ] = dose if it differs, or a comment. The call rests on the fitted dose curve; in most records, active means well fitted curve in the direction sought with a large enough effect; inconclusive means small, poorly fitted or top-dose-only effect, or another doubt; inactive means no such curve, though single readings can be large; an effect the other way counts as inactive or inconclusive. Potency means the concentration at half of the fitted maximal effect.

SMILES	Pol kappa inh	Pol iota inh	TDP1 block	Pol beta inh	POLH inh	FEN1 inhibitor
CC[N+](C)(C)c1ccc(/C=C/c2ccncc2)cc1	-42.5%	79.4µM*	x	x	x	u
Cc1cc[n+](-c2[nH]c(=O)sc2/C=N/N=C(\[O-])c2ccccc2)cc1C	-7.2%	81.7%	39.8µM*	u	-17.6%	-0.7%
COc1ccccc1/C=C(/CC(=O)NCc1ccccc1)c1nc2ccccc2s1	-30.6%	-5.2%	5.5%	20µM*	u	-3.1%
O=C(O)C(S)[C@@H](S)C(=O)O (stereo not given in full)	22.4µM*	x	x	x	x	x
O=C(N/N=C/c1ccc2c(c1)OCO2)c1cc(-c2ccccc2)nc2ccccc12	-17.9%	-2.1%	1.2%	-1.1%	-9.6%	-9.8%
CCOc1ccc(C(=O)NC2C(=O)N3C(C(=O)O)=C(COC(C)=O)CSC23)cc1OCC (stereo not given)	-33.0%	25.1µM*	0.7%	x	20µM*	-2.7%
O=C(COc1ccccc1C(=O)Nc1ccccc1)Nc1cccc(Br)c1	-8.3%	20.2%	x	x	x	-23.4%
CN(C)CCCN(C(=O)c1ccc(S(=O)(=O)N(C)C2CCCCC2)cc1)c1nc2ccc(F)cc2s1	-9.7%	8.4%	5.6%	4.1%	-15.7%	u
CC(=O)Nc1cccc(N2C(=O)CC(N3CCC(C(=O)N4CCCCC4)CC3)C2=O)c1 (stereo not given)	-8.3%	7.7%	5.4%	16.2%	-7.1%	0.3%
O=C(Nc1ccc(-c2ccc3nncn3n2)cc1)c1ccc(Br)o1	-32.4%	-2.2%	79.4µM*	u	-6.3%	6.4%
O=c1ccc2cc(S(=O)(=O)NCc3ccc(Cl)cc3)ccc2[nH]1	u	u	9.1%	11.2µM*	2.6%	8.9%
Oc1ccccc1Oc1c(F)c(F)nc(N2CCCC2)c1F	-7.5%[60.1 µM]	u	-1.1%	44.7µM*	-20.7%	-10.4%
COC/C=C/C1=CC2=CC(=O)C(C)(OC(=O)c3cnc4ccccc4n3)C(=O)C2=CN1Cc1ccccc1 (stereo not given)	-38.4%	u	16.4%[12.3 µM]	10µM*	28.2µM*	9.1%
COc1ccc(-c2nc3ccc(NC(C)=O)cc3c(=O)n2Cc2cccc(Cl)c2)cc1COc1ccc(NC(C)=O)cc1	u	u	-9.1%	x	x	79.4µM*
Cc1cc(C)cc(Oc2nc3c(C)cccn3c(=O)c2/C=C(\C#N)c2nc3ccccc3s2)c1	-24.9%	u	-1.1%	u	-5.4%	-23.1%
Cc1ccc(NS(=O)(=O)c2cc3c(cc2Cl)CCC(=O)N3)cc1C	x	x	0.6%	x	x	x
Cc1[nH]n(-c2ncc(-c3ccc(Cl)cc3)s2)c(=O)c1C(c1ccc(Cl)cc1)C(C#N)C#N (stereo not given)	u	-27.6%	9.7%	17.8µM*	31.6µM*	-30.3%
CC(=O)Cc1cc(=O)c2c(C)cc(O)c(C3OC(CO)C(O)C(O)C3O)c2o1 (stereo not given)	-9.5%	21.1%	x	19.8%	-2.8%	20.8%
COc1ccc(C(=O)N(Cc2cccs2)Cc2cccs2)c(O)c1	x	x	-8.4%	x	x	x
CCN(Cc1cccc(S(=O)(=O)O)c1)c1ccc(C(=C2C=CC(=[N+](CC)Cc3cccc(S(=O)(=O)O)c3)C=C2)c2ccc(O)cc2S(=O)(=O)O)cc1	2.82µM*	2.24µM*	x	x	x	12.6µM*
Cc1ccc(N(C)S(=O)(=O)c2ccc3[nH]c(=O)ccc3c2)cc1	2.4%	4.3%	0.0%	28.7%	4.4%	-10.2%
COc1ccc(-n2c(=S)[nH]c3cc(C(=O)NCc4ccco4)ccc3c2=O)cc1OC	-6.3%	-7.6%	-2.0%	44.9%	-21.7%	-1.2%
Cc1ccc(S(=O)(=O)Cc2ccc(C(=O)N3CCN(Cc4ccccc4)CC3)o2)cc1	x	x	-4.1%	25.1µM*	x	x
O=[N+]([O-])c1ccc(NCCc2ccccc2)c(Br)c1	-4.4%	-2.2%	x	79.4µM*	-20.8%	-6.5%
CCC1=NN2C(=N)/C(=C\c3cccn3-c3ccc(Cl)cc3)C(=O)N=C2S1	-20.2%	u	2.5%	28.2µM*	u	-0.9%
SMILES	Pol kappa inh	Pol iota inh	TDP1 block	Pol beta inh	POLH inh	FEN1 inhibitor
COc1ccc(C2c3c(ncn(Cc4ccccc4)c3=N)Oc3ccc4ccccc4c32)cc1OC (stereo not given)	x	x	10.3%	x	x	x
CCCCn1c(NC(=O)c2ccccc2Cl)c(C#N)c2nc3ccccc3nc21	-10.5%	3.55µM*	-7.8%	0.5%	20µM*	u
CCN(CC)C(=O)c1ccc(COc2ccc(Cl)c(C)c2)o1	0.0%	27.3%	x	89.1µM*	-21.6%	-1.8%
CCOC(=O)c1c(N)n(C2CC(C)(C)NC(C)(C)C2)c2nc3ccccc3nc12	-8.3%	u	-5.7%	28.2µM*	-6.3%	-20.9%
O=C(Nc1nc(-c2ccco2)c(-c2ccco2)s1)c1c(F)cccc1Cl	u	-35.5%	9.5%	x	u	-20.8%
Cc1oc(-c2cccc(Cl)c2)nc1CS(=O)(=O)CC(=O)NC(C)CCc1ccccc1 (stereo not given)	-8.0%	89.1µM*	6.4%	-6.5%	-8.0%	-13.2%
CC(=O)OC1CC2C(C)(C)C(O)CC[C@@]2(C)C2CC[C@@]3(C)C(c4ccoc4)OC(=O)C4O[C@@]43[C@]12C (stereo not given in full)	-12.3%[60.1 µM]	x	18.8%[56.1 µM]	x	x	x
CC(=O)c1cccc(NC(=O)COC(=O)c2ccc(S(C)(=O)=O)c([N+](=O)[O-])c2)c1	-5.3%	u	0.7%	10.0%	79.4µM*	-14.7%
COc1cc(-c2cc(C(=O)Nc3ccccc3N3CCOCC3)c3ccccc3n2)cc(OC)c1OC	2.5%	65.2%	2.6%	-0.8%	-22.0%	-0.1%
COc1ccc(S(=O)(=O)NCc2cccnc2)cc1NC(=O)c1ccccc1C	-27.6%	39.8µM*	x	x	u	-13.8%
CCSc1cc(N2CCCC2)nc(-c2ccc(F)cc2)n1	1.7%	u	0.5%	-8.8%	1.4%	-4.8%
Cc1cccc2c1-c1sc(C(=O)NCc3ccccc3Cl)cc1CO2	-2.8%	11.0%	x	15.9%	-12.3%	11.0%
O=C1NC(c2ccccc2)=N/C1=C/c1ccco1	u	5.0%	-1.9%	28.2µM*	-13.5%	-5.1%
CCc1ccc2c(c1)c(=O)c(C(=O)c1ccccc1)cn2CC(=O)Nc1ccc(C)c(Cl)c1	-18.9%	-2.2%	1.3%	2.82µM*	u	-8.5%
